# Results: PubChem BioAssay (NCI)
# About 79,000 compounds went through this panel and 15% of them were active in at least one assay; those are over-represented in the sample as a whole. Unmarked numbers belong to inactive results. Activity calls are given as the source filed them. Cut-off read from the data, not from the text of the source: active = growth inhibition above about 70%; inactive = the rest. Where a SMILES comes first, the peptide text is derived from it. [ ]: non-standard residue; d: D form. The star is where a group is joined. ξ: configuration not given here. X14 = COC1=CC(=O)N(C(=O)C(O*)C(C)C)C1Cc1ccccc1; ξNMe2Val = CC(C)C(C(=O)*)N(C)C; NMeV = CN[CH](C(=O)O)C(C)C
# Experiments:
# [1] = NCI Yeast Anticancer Drug Screen. Data for the rad50 strain (AID 155);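 note: 0% = growth of vehicle-only cultures of the same strain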; settings: S. cerevisiae rad50 strain growth inhibition; at 50.0 µM; stronger effect = higher value
# Summary of the method: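 Genetically altered yeast (DNA repair pathway); compound treatment; growth inhibition vs vehicle ctrl.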
# [2] = NCI Yeast Anticancer Drug Screen. Data for the mec2-1 strain (AID 157); settings: S. cerevisiae mec2-1 strain, at 50.0 µM, stronger effect = higher value
# Summary of the method: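 Readout is yeast growth inhibition, normalised to vehicle-treated controls, in the mec2-1 strain exposed to compound.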
# [3] = NCI Yeast Anticancer Drug Screen. Data for the cln2 rad14 strain (AID 165);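 note: 0% = growth equal to vehicle treated cultures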; settings: S. cerevisiae cln2 rad14 strain, at 50.0 µM, stronger effect = higher value
# Summary of the method: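 Relative to vehicle controls, growth inhibition of compound-treated cln2 rad14 yeast was recorded.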
# [4] = NCI Yeast Anticancer Drug Screen. Data for the bub3 strain (AID 167); settings: S. cerevisiae bub3 mutant strain, at 50.0 µM, stronger effect = higher value
# Summary of the method: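 Yeast carrying a defined mutation is treated with each compound, and growth is compared with that of vehicle-exposed cells to give inhibition.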
# [5] = NCI Yeast Anticancer Drug Screen. Data for the mlh1 rad18 strain (AID 175); settings: S. cerevisiae mlh1 rad18 strain growth inhibition; at 50.0 µM; stronger effect = higher value
# Summary of the method: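 Test agents were incubated with a yeast strain of defined genotype (DNA damage repair defect). Inhibition of growth was derived by comparison with vehicle-exposed cultures.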
# [6] = NCI Yeast Anticancer Drug Screen. Data for the sgs1 mgt1 strain (AID 161);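 note: 0% = growth of cultures given vehicle only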; settings: S. cerevisiae sgs1 mgt1 strain, at 50.0 µM, stronger effect = higher value
# Summary of the method: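 Growth of a repair-deficient yeast mutant was monitored after compound treatment and expressed as inhibition relative to vehicle-treated cultures.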
Compound,growth inhibition [1] [%],growth inhibition [2] [%],growth inhibition [3] [%],growth inhibition [4],growth inhibition [5] [%],growth inhibition [6]
COC1=CC(=O)N(C(=O)C(OC(=O)C2CCCN2C(=O)C2CCCN2C(=O)C(C(C)C)N(C)C(=O)C(NC(=O)C(C(C)C)N(C)C)C(C)C)C(C)C)C1Cc1ccccc1 (stereo not given) (ξNMe2Val-V[NMeV]PP-X14; configuration not given here),16.9,-21.4,-7.6,28.9%,-32.6,
CCC1CN(CC(=O)c2ccc(Br)cc2)CCO1 (stereo not given),5.4,3.35,20.6,48.6%,25,
COc1c(O)cc2c(c1OC)-c1ccc(SC)c(=O)cc1C(NC(C)=O)CC2 (stereo not given),10.4,-9.4,,1.95%,23.9,4.95%
CC(C)OP(=O)(NC(=S)c1ccccc1)OC(C)C,,,,,,36.4%
C=CCN1CC2CN=NC2(C#N)C1 (stereo not given),,,,,,0.65%
O=[N+]([O-])c1cc2n[nH]nc2c2nonc12,1.45,,-2.05,27.1%,5.7,11.4%
O=P1(Oc2ccccc2)N(CCCl)CCN1c1ccccc1 (stereo not given),-12.2,,13.2,32.1%,-4.65,7.15%
CN=NNc1nc[nH]c1C(N)=O,23.9,,,3.85%,40.5,25.2%
CCC(C)(Cl)c1ccccc1 (stereo not given),-11.7,,-0.4,-21.4%,-14.1,-13.6%
NC(=O)c1cc(N(CCCl)CCCl)c([N+](=O)[O-])cc1[N+](=O)[O-],38.9,,14.4,18.6%,5.5,10.4%
O=C(O)C(O)(c1ccccc1)c1ccco1 (stereo not given),,1.8,21.3,-28.9%,12.7,-5.25%
CC(C)(C)NP(=O)(NC(C)(C)C)NC(C)(C)C,5.65,,4.85,-8.5%,8.2,-17.2%
O=C(Cc1ccc(N(CCCl)CCCl)cc1)NC1CCCC1,-0.05,,-22.9,-2.3%,18.1,-13.9%
N.N.N.N.O=C([O-])CCl.O=C([O-])CCl.[Co+3].[O-][Cl+3]([O-])([O-])[O-],-32.1,,26.7,-6.5%,-17.5,-30.4%
BrCC[N+]12CC[N+](CCBr)(CC1)C2 (tested in a mixture with another compound),63.1,,61.5,78.1% (active),42.4,81.6% (active)
Nc1nnc(N)n1N,15.8,,-20.3,1.5%,-1.65,-8.15%
CC(NC1=NCCO1)c1ccsc1 (stereo not given),21.9,,14.8,3.75%,-24.1,3.5%
O=NN(CCCl)C(=O)O,5.55,,-42.8,10.9%,11.9,-5.25%
c1ccc(-c2c[se]nn2)cc1,,-10.1,-26.6,-11.2%,,-2.6%
COc1cc2c(c3oc4cccc(O)c4c(=O)c13)[C@@H]1C=CO[C@@H]1O2,-11.6,,26.1,-8.7%,-8.9,-7.05%
CC12CC/C(=N/NC(=O)Cc3c[nH]c4ccccc34)C=C1CCC1C2CCC2(C)C(OC(=O)c3ccccc3)CCC12 (stereo not given),35.8,,0.65,3.3%,34.8,24.1%
CSc1nc2cc(Cl)ccc2c2c1C=NCCN2,28.6,,-43.4,-24.1%,4.05,13.7%
CC1N2C3(c4ccccc4)OC(c4ccccc4)(c4ccccc43)C12c1ccccc1 (stereo not given),9.8,,31.9,0.8%,4.05,4.95%
CC1CN1P(=O)(N1CCCC1)N1CC1C (stereo not given),5.25,,6.5,-1.5%,13.4,-20.3%
CC(=O)OCC1OC(n2ncc3c(N4CC4)ncnc32)C(OC(C)=O)C1OC(C)=O (stereo not given),7.7,,6.65,1.45%,4.25,-21.3%
COc1ccc2c(c1O)C13C=C(OS(=O)(=O)c4ccc(C)cc4)C=CC1C(C2)N(C)CC3 (stereo not given),40.3,,13.9,-1.85%,3.55,34.9%
C=CCn1nnc(N)n1,,7.15,19.5,8.35%,-2.25,-21.8%
